Shown are actives, neighbours in structure and some others; about 2.3% of the full set was active somewhere.
GLP1R inv ag: qHTS of GLP-1 Receptor Inverse Agonists (Inhibition Mode); Potency, µM (top dose mostly 38.3 µM), inactives show at the top dose activity change, negative = inhibition, usual class: inhibitors; HEK293 GLP-1R CRE-luciferase, luminescence, 24 h; GLP-1R form is constitutively active; Glucagon-like peptide 1 receptor (Homo sapiens), P43220; 1.6% of 410,000 active; also: % is scaled to controls: 0 for no effect and ±100 for the full control effect; nearly all actives have a fitted effect of over 55% in size
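qHTS in 1536-well format: reporter HEK293 cells expressing constitutive GLP-1R activity in DMEM + 10% Nu serum, 24 hr with compounds at 37 deg C, luminescence read after 12 min with detection reagent.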
Glioma ERSR ind: qHTS for Inducers of the Endoplasmic Reticulum Stress Response (ERSR) in Human Glioma: qHTS; U87-MG GRP78 promoter luciferase reporter, 16 h; Potency, µM, for inactives: at the top dose activation, usual class: activators; 0.02% of 420,000 active; also: series mostly up to about 76 µM; % of control where 0% means no effect; nearly all actives have a fitted effect of over 35% in size
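ERSR induction read as luciferase luminescence (Bright-Glo, 10 min at room temperature) in stably transfected human U87-MG glioma cells exposed to compounds for 16 h, using GRP78 as sensor.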
GLP1R ag: qHTS of GLP-1 Receptor Agonists | 0.007% of 380,000 active | Glucagon-like peptide 1 receptor (Homo sapiens), P43220 | HEK293 GLP-1R CRE-luciferase, luminescence, 4-6 h; cells express a hypersensitive GLP-1R form | Potency, µM (highest dose often 45.6 µM), without a hit: at the highest dose activation, usual class: activators; also: % of control where 0% means no effect
12-LOX inh: Primary qHTS assay for inhibitors of human arachidonate 12S-lipoxygenase (ALOX12): Round 2; Potency, µM (series often up to 108 µM), without a hit: at the highest dose activity change, negative = inhibition, hits mostly inhibitors; 1.1% of 580,000 active; purified 12hLO, xylenol orange hydroperoxide absorbance; Polyunsaturated fatty acid lipoxygenase ALOX12 (Homo sapiens), P18054; also: % is scaled to controls: 0 for no effect and ±100 for the full control effect
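Purified human 12hLO at 150 nM in 25 mM Hepes, 0.01% Triton X-100, pH 7.0, preincubated 15 min at room temperature with compound. Reaction started with 40 uM arachidonic acid, 30 min at room temperature. Hydroperoxide measured by Fe-xylenol orange, 573/405 nm absorbance ratio.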
GLS inhibitor: qHTS for Inhibitors of Glutaminase (GLS). Potency, µM (doses to about 45.5 µM), for inactives: at the top dose activity change, negative = inhibition, most hits filed as inhibitors. GLS enzymatic activity, qHTS titration. Glutaminase kidney isoform, mitochondrial (Homo sapiens), O94925. 0.21% of 410,000 active. AID 624170, 2012; also: % is scaled to controls: 0 for no effect and ±100 for the full control effect
Target sequence (O94925 whole entry, looked up, canonical isoform): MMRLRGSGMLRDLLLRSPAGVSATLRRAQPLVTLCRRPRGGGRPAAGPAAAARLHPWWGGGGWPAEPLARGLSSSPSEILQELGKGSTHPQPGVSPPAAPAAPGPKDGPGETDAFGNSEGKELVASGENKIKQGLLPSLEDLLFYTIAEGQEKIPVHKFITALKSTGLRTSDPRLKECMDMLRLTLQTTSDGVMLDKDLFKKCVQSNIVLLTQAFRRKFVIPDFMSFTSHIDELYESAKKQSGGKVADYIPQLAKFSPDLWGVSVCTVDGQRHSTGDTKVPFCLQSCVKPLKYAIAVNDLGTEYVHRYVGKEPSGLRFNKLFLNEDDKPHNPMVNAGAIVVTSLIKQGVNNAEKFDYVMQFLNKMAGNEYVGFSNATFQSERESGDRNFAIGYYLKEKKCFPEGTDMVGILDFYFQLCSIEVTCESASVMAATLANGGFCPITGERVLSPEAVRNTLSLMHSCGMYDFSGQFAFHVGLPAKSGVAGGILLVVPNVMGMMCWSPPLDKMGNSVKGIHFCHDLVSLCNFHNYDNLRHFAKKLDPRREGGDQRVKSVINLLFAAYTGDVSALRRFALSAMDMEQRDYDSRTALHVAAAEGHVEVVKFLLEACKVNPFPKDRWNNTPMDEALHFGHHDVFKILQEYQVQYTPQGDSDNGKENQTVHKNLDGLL
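Compounds were pin-transferred onto hKGA, after which L-glutamine (1 mM solution) and a detection mix of glutamate oxidase, HRP and Amplex Red were added. Initial and 30 min RT fluorescence reads were collected.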
PTHR1 ag: qHTS for PTHR1 Agonists: Primary Screen | Potency, µM (series often up to 115 µM), without a hit: at the top dose activation, actives largely listed as activators | HEK293 GP2 PTHR1 cells, GloSensor cAMP luminescence, 1 h | 0.075% of 410,000 active; also: nearly all actives have a fitted effect of over 55% in size
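HEK-293-derived GP2 cells expressing PTHR1 and a GloSensor cAMP reporter, 3,000/well, plated overnight, given luciferin plus IBMX (each 0.5 mM as added) for 1 h at 37 °C, then compound for 1 h at 37 °C. Luminescence was read after 15 min at room temperature.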
Numbers without * were called inactive; i = inactive; ? = inconclusive; / = no result shown; [ ] = remark or other dose. Calls follow the shape of the dose curve; as a rule, active = well fitted curve in the direction sought with a large enough effect; inconclusive = small, poorly fitted or top-dose-only effect, or another doubt; inactive = no such curve, though single readings can be large; an effect the other way counts as inactive or inconclusive. Potency is read from the fitted curve at half-maximal effect.

SMILES	GLP1R inv ag	Glioma ERSR ind	GLP1R ag	12-LOX inh	GLS inhibitor	PTHR1 ag
Cc1ccccc1-c1nc2cc(NC(=O)/C=C/c3ccco3)ccc2o1	/	/	/	25.1µM*	/	/
COC(=O)[C@]12CCCCC=C1N(Cc1ccccc1)C(=O)[C@H](CC(=O)NCC13CC4CC(CC(C4)C1)C3)C2	10µM*	/	-2.0%	?	2.0%	-10.1%
COc1cc(O)c2c(c1)/C=C/CCC/C(=N\O)CCC[C@H](C)OC2=O	/	/	/	-52.8%	/	/
O=C(NCCC12CC3CC(CC(C3)C1)C2)C12CC3CC(CC(C3)C1)C2	/	/	/	7.8%	/	/
COc1ccc(NC(=O)CSCC(=O)N(C)Cc2ccc(Cl)c(Cl)c2)cc1	10µM*	-2.4%	20.8%	4.8%	1.9%	-29.5%
Cc1ccc(NC(=O)CSCc2cnn(-c3ccccc3)c2-n2cccc2)c(Cl)c1	10µM*	-1.0%	/	-21.3%	-0.4%	-41.1%
O=C1C2C3C=CC(C3)C2C(=O)N1CCN1CCN(S(=O)(=O)/C=C/c2ccccc2)CC1 (stereo unspecified)	-20.2%	-3.6%	9.4%	-0.4%	7.7%	-13.1%
O=C(NCCc1ccccn1)C1c2ccccc2C(=O)N(C2CCCCC2)C12CCCCC2 (stereo unspecified)	/	/	/	44.6%	/	/
Cc1cc(C)c(NC(=O)c2nn(C(C)C)c(=O)c3ccccc23)c(Cl)c1	/	/	/	8.7%	/	/
COc1cc(CNC(=O)c2ccc3nc(Cc4ccccc4F)oc3c2)cc(OC)c1OC	/	/	/	8.3%	/	/
N#Cc1cccnc1NCCc1cccc2cccnc12	/	/	/	-4.3%	/	/
C=C(C)CCC(C)N1CCC(n2nccc2NC(=O)CCOc2ccccc2)CC1 (stereo unspecified)	5.01µM*	-6.1%	6.6%	-12.4%	0.0%	-17.1%
Cc1ccccc1C(=O)NCc1coc(-c2cccs2)n1	/	/	/	6.4%	/	/
CC(C)N=C(NS(=O)(=O)c1ccccc1)C(Cl)(Cl)Cl	3.98µM*	-13.7%	-7.1%	-5.5%	5.0%	-16.6%
Cc1ccc2c3cc(-c4ccccc4)cn3ccn12	/	/	/	0.794µM*	/	/
COc1ccccc1NS(=O)(=O)c1cccc(C(=O)NC2CCN(Cc3ccccc3)CC2)c1	?	-0.8%	9.3%	/	12.2%	-76.0%
Cc1ccc(C2NC(=O)N(CC(=O)Nc3c(C)cccc3Cl)C3=C2C(=O)OC3)cc1 (stereo unspecified)	/	/	/	2.2%	/	/
S=C(NCc1ccc(Cl)cc1)NC1CCN(Cc2ccccc2)CC1	3.55µM*	-5.7%	6.2%	?	0.0%	-16.0%
CN1CCN(c2ccccc2NC(=O)c2ccc(OCc3ccccc3)cc2)CC1	11.2µM*	-8.7%	13.2%	?	7.1%	-13.2%
CNC(=O)Cc1ccc(NC(=O)C2CCCCC2)cc1	/	/	/	44.0%	/	/
O=C(COc1ccccc1Cl)Nc1ccc(N2CCCC2)cc1	48.3%	0.8%	14.3%	402.7%	30.1%	-24.6%
CN(C)S(=O)(=O)c1cccc(N=C2NN=C(c3ccccc3)CS2)c1	11.2µM*	2.6%	-10.4%	-12.1%	11.9%	i
Cc1ccc(CNc2nc3nc(C)c(CCC(=O)Nc4cccc5ccccc45)c(=O)n3[nH]2)cc1	/	/	/	-23.4%	/	/
CC1=C(C(=O)OCCOc2ccccc2)C(c2ccc(C)o2)C2=C(CC(C)(C)CC2=O)N1 (stereo unspecified)	7.94µM*	-2.6%	-0.7%	86.2%	4.0%	-18.3%[57.5 µM]
COc1ccc(-c2ccc3ncc(Nc4ccc(C(N)=O)cc4)n3n2)cc1OC	/	/	/	19.9%[176 µM]	/	/
SMILES	GLP1R inv ag	Glioma ERSR ind	GLP1R ag	12-LOX inh	GLS inhibitor	PTHR1 ag
OCCOCCNc1ncnc2c1c(-c1ccccc1)cn2-c1ccccc1	2.5%	-0.6%	27.4%	-5.8%	2.6%	-0.2%
C[C@@H]1CN([C@@H](C)CO)C(=O)c2cc(NC(=O)C3CC3)ccc2O[C@@H]1CN(C)Cc1ccc(Cl)c(Cl)c1	11.2µM*	-2.9%	-1.3%	5.4%	-5.7%	i
COc1ccc(NC(=O)c2cc(-c3ccc[nH]3)n[nH]2)c(OC)c1	/	/	/	-4.7%	/	/
COC(=O)CC(NC(=O)Cc1cccc(OC)c1)c1cccs1 (stereo unspecified)	/	/	/	-51.2%	/	/
CC(C)n1nc(C(=O)N2CCCc3ccccc32)c2ccccc2c1=O	/	/	/	-0.1%	/	/
c1coc(-c2cnc3ccccc3n2)c1	19.6%	-3.3%	6.0%	39.8µM*	1.5%	-26.3%
COc1ccc(-c2cc(C(=O)NC(C)(C)C)c3ccccc3n2)cc1	/	/	/	95.3%	/	/
COc1ccc(CN2CCNC(=O)C2CC(=O)NCCC2=CCCCC2)c(F)c1 (stereo unspecified)	-3.3%	-4.9%	7.9%	11.2µM*	9.5%	-7.8%
COc1ccc(CCNC(=O)CSCc2cnn(-c3ccccc3)c2-n2cccc2)cc1OC	/	/	/	-8.5%	/	/
N/C(CC(=O)NC1CCCCC1)=N\OCC(=O)Nc1ccc(Cl)c(Cl)c1	22.4µM*	-0.3%	10.0%	-2.0%	-3.0%	i
O=C(Nc1ccccc1)Nc1ccccc1Br	8.5%[7.66 µM]	6.9%	-0.3%	11.2µM*	2.1%	-23.8%
COc1cc(/C=C/C(=O)c2ccc3c(c2)OCO3)cc(OC)c1OC	?	28.2µM*	-2.7%	/	-1.9%	-27.1%
O=C(Oc1cccc2cccnc12)c1ccc2c(c1)OCCO2	3.98µM*	0.2%	11.5%	-13.0%	-0.3%	i
CCOc1ccc(/C=C2\SC(=S)NC2=O)cc1OC	67.0%	2.2%	27.9%	-8.7%	0.0%	-12.4%
CCCCn1c(SCC(=O)Nc2ccc(OC)cc2)nc2c(oc3ccccc32)c1=O	/	/	/	0.8%	/	/
C=CCN1C(c2ccc(Br)cc2)=CS/C1=C(\C#N)c1nnc(N2CCOCC2)n1-c1ccccc1	7.08µM*	-3.7%	2.1%	39.8µM*	8.2%	-25.3%
C[C@H](O)[C@@H]1CN2CCc3c([nH]c4ccc(-c5ccc6c(c5)OCO6)cc34)[C@@H]2C[C@@H]1N(C)C(=O)Nc1cc(Cl)cc(Cl)c1	2.82µM*	-9.9%	-4.4%	-101.9%	-5.6%	6.9%
O=C(COc1ncnc2c(Cl)cc(Cl)cc12)Nc1ccc(Cl)cc1	/	/	/	-17.8%	/	/
CCCn1nc(C(=O)OC(C)C(=O)NCc2ccc(F)cc2)c2ccccc2c1=O (stereo unspecified)	/	/	/	-30.6%	/	/
N#C/C(=C/c1cccc(OCc2ccccc2)c1)c1nc2ccccc2[nH]1	/	/	/	-36.5%	/	/
COCCn1c(C)cc(-c2csc(NCc3ccccc3OC)n2)c1C	/	/	/	61.6%	/	/
CC(C)C(=O)N1CCN(C(=O)c2cn(C)c3ccccc23)CC1	/	/	/	-0.8%	/	/
